Screens from PubChem BioAssay.
RE007 growth inh: less growth of the S. pombe RE007 Vpr strain; S. pombe RE007 Vpr strain, BacTiter-Glo ATP luminescence, 24 h; actives 0.21% (n = 360,000); Potency, µM (highest dose often 92.2 µM), for inactives: top-dose activity change, negative = less growth, most hits filed as inhibitors; AID 651644; active = well fitted falling curve with a large enough effect; inconclusive = small, poorly fitted or top-dose-only effect; inactive = no such curve, though single readings can be large or run the other way; also: potency is read from the fitted curve at half-maximal effect; % is scaled to controls: 0 for no effect and ±100 for the full control effect; nearly all actives have a fitted effect of over 50% in size
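Fission yeast strain RE007, carrying one chromosomally integrated HIV-1 vpr copy, was seeded at OD 0.01 in PMG+AL medium with 23 nL pinned compound. After 24 h at 30 °C and 99% humidity, viability was read by BacTiter-Glo luminescence.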
Shiga toxin inh: Shiga toxin inhibition | AID 2315 | inhibition, % at 38.7 µM | Vero cells, Shiga toxin protein synthesis inhibition reporter | actives 9.2% (n = 290,000); in the data active = inhibition mostly above about 28%, no sharp cut-off; inactive = mostly below about 43%; also: 0% is about no effect
FBPA Giardia inh: Giardia lamblia aldolase inhibition | A8B2U2 | purified Giardia FBPA | Potency, µM (top dose mostly 59.6 µM), for the others: at the top dose activity, negative = inhibition, actives largely listed as inhibitors | actives 0.71% (n = 290,000) | AID 2451; also: potency is read from the fitted curve at half-maximal effect; % is scaled to controls: 0 for no effect and ±100 for the full control effect; nearly all actives have a fitted effect of over 55% in size
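Giardia FBPA (40 nM reagent) was preincubated 10 min at RT with compound (up to 57.5 uM final), then substrate plus GAPDH/TPI/NAD/arsenate coupling system with diaphorase/resazurin was added; resorufin fluorescence (525/598 nm) was read after 20 min.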
TbPYK inhibitor: blocks Trypanosoma brucei pyruvate kinase; Q57TT1; TbPYK enzyme, Kinase-Glo Plus ATP luminescence, 45 min; Potency, µM (doses to about 76.8 µM), inactives show at the top dose activity, negative = inhibition, usual class: inhibitors; actives 0.12% (n = 410,000); AID 624173; also: potency is read from the fitted curve at half-maximal effect; % is scaled to controls: 0 for no effect and ±100 for the full control effect; nearly all actives have a fitted effect of over 50% in size
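In this concentration-response screen, enzyme-free wells defined baseline while DMSO plates tracked drift. Each reaction combined TbPYK, substrate, compound and 130 uM ADP for 45 min at room temperature. Kinase-Glo Plus luminescence gave the signal.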
LmPK inh: blocks Leishmania mexicana pyruvate kinase activity | purified LmPK, Kinase-Glo ATP luminescence, 1 h | actives 0.37% (n = 290,000) | Potency, µM (doses to about 57.5 µM), without a hit: at the highest dose activity change, negative = inhibition, hits mostly inhibitors | Q27686 | AID 1721; also: potency is read from the fitted curve at half-maximal effect; % is scaled to controls: 0 for no effect and ±100 for the full control effect
Target sequence (Q27686 whole entry, looked up): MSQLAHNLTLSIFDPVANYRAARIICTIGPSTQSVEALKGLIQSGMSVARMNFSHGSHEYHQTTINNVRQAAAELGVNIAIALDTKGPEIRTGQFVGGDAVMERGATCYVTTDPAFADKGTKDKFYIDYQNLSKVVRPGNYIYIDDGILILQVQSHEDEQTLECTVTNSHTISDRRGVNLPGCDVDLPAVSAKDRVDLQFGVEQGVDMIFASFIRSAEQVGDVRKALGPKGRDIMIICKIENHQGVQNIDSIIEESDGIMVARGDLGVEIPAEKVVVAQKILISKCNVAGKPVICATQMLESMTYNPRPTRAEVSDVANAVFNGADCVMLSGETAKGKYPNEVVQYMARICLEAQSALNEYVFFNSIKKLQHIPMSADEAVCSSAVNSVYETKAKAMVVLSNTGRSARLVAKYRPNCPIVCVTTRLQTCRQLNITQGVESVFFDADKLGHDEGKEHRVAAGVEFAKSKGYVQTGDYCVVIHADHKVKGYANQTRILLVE
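Purified LmPK (0.1 nM) converted ADP (0.1 mM) to ATP with PEP (0.5 mM) in imidazole buffer pH 7.2 with KCl and MgCl2, 1 h at room temperature. ATP was read by Kinase-Glo luminescence; data normalized to uninhibited and no-enzyme controls.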
Cycloheximide cs: affects cycloheximide protein synthesis inhibition readout, counter-screen | actives 12% (n = 300,000) | AID 2314 | max response, % | cell reporter, cycloheximide protein synthesis inhibition counterscreen; in the data active = max response mostly above about 13%, no sharp cut-off; inactive = mostly below about 14%; also: read at 38.3 µM for the half of the compounds with a filed dose; 0% is about no effect
Starred values were filed as active, the others as inactive; ? = inconclusive; · = no result given; [ ] = dose if it differs, or a comment. Many of the other results were omitted from the sample, so hits are more common in it than they were. Unless noted, calls follow the shape of the dose curve; as a rule, active = well fitted curve in the direction sought with a large enough effect; inconclusive = small, poorly fitted or top-dose-only effect, or another doubt; inactive = no such curve, though single readings can be large; an effect the other way counts as inactive or inconclusive.

SMILES	RE007 growth inh	Shiga toxin inh	FBPA Giardia inh	TbPYK inhibitor	LmPK inh	Cycloheximide cs
Cc1cc(NC(=O)c2ccc3c(c2)C(=O)N(C(C)(C)C)C3=O)no1	-14.4%	33.7	8.5%	4.3%	10.8%	21.3*
Cc1nc(NC(N)=S)sc1C(=O)Nc1ccccc1	-12.4%	-1.7	?	-5.4%	-1.5%	1.0
Cc1ccc(C(=O)O)cc1NC(=S)NC(=O)c1ccc(-c2ccc(Cl)cc2)o1	6.6%	-1.0	-13.6%	3.9%	9.5%	-2.5
COc1cc(OC)cc(C(=O)Nc2ccc([N+](=O)[O-])cn2)c1	-13.8%	18.6	-9.4%	1.8%	-11.9%	10.2
Cc1ccc(CN2C(=O)C3(c4ccccc42)N(c2ccc(C)c(Cl)c2)C(=O)CS3(=O)=O)cc1 (centres undefined)	·	·	·	-5.2%	·	·
COc1ccc(-c2nsc(NC(=O)c3ccccc3Br)n2)cc1	·	·	·	-4.3%	·	·
CN(C)S(=O)(=O)c1cccc(NC(=S)NC(=O)C2CCCCC2)c1	-5.5%	66.7*	-1.9%	0.6%	0.9%	41.2*
COc1cc(-c2nc(Cn3nnc(C(=O)Nc4cccc(Cl)c4)c3C)c(C)o2)cc(OC)c1OC	·	·	·	7.9%	·	·
CCN(CC)S(=O)(=O)c1ccc(Nc2nc3ccccc3n3nnnc23)cc1	-16.1%	108.9*	-1.5%	-27.5%	-7.5%	31.7*
Cc1ccc(C(=O)NC(=S)Nc2cccc(-c3nc4ccccc4s3)c2)cc1	-2.1%	60.1*	-1.2%	-2.0%	-0.5%	26.5*
O=C(CSc1ccc2ccccc2c1)Nc1ccncc1	8.1%	-14.2	5.2%	-4.3%	-1.9%	-2.5
COc1ccc(CNc2nc3nc(C)cc(C)n3n2)cc1	-2.6%	34.5*	1.7%	15.0%	3.5%	10.2
CCOn1c(=O)c(-c2ccc(Br)cc2)[n+]([O-])c2ccccc21	-2.5%	22.1	7.0%	-2.5%	2.6%	8.8
O=C(Cc1ccccc1)Nc1ccc2oc(-c3cccnc3)nc2c1	-5.2%	33.8*	-2.5%	-2.9%	-0.2%	21.0
CNc1cncc(-c2ccoc2)n1	-3.5%	·	·	-0.2%	·	·
COc1ccc(-c2nc(SCC(=O)Nc3ccc4c(c3)OCCO4)c(-c3ccc(C)cc3)[nH]2)cc1OC	·	·	·	-7.0%	·	·
Cc1c(Cl)cccc1NC(=O)CSc1ccc(-c2ccccn2)nn1	·	·	·	0.6%	·	·
Cc1ccc(Nc2nc(N)c([N+](=O)[O-])c(NCc3ccco3)n2)cc1C	-11.5%	53.9*	-9.0%	-5.7%	0.8%	67.5*
Cc1[nH]nc(N=CC2=C(O)CC(c3ccco3)CC2=O)c1-c1ccccc1 (centres undefined)	-2.7%	72.7	-9.3%	1.1%	0.6%	13.7*
Oc1c(Br)cc(/C=N/Nc2nncc3ccccc23)cc1Br	12.2%	66.8	?	-2.8%	0.0%	29.8*
COc1ccccc1NC(=O)c1sc2nc(-c3ccco3)ccc2c1N	8.5%	69.9	-0.5%	-5.8%	3.6%	19.8*
C[C@H](NC(=O)OC(C)(C)C)c1nnc(SCc2ccc(Cl)cc2Cl)o1	·	·	·	3.4%	·	·
O=C(COC(=O)c1cccs1)c1ccccc1	?	78.2*	4.4%	-5.6%	14.1µM*	42.1*
COc1ccc(C(=O)NNC2=Nc3cccc4cccc2c34)cc1	-7.5%	-16.5	8.1%	-1.1%	1.7%	1.0
CCc1nnc(NC(=O)CSc2nnc(-c3ccc(S(=O)(=O)N4CCCC4)cc3)n2CC)s1	14.0%	8.6	13.1%	6.4%	-4.5%	23.6*
SMILES	RE007 growth inh	Shiga toxin inh	FBPA Giardia inh	TbPYK inhibitor	LmPK inh	Cycloheximide cs
CN(C(=O)c1cnc(N2CCOCC2)c2ccccc12)c1ccccc1F	·	·	·	-3.7%	·	·
Cc1ccc(C2=Nc3ccccc3N=C(c3ccc(F)cc3)C2)c(O)c1	·	·	·	1.6%	·	·
Nc1c(-c2cccc(Cl)c2)cnc2c(-c3ccccc3)cnn12	-11.9%	64.2*	5.2%	-1.3%	7.2%	45.4*
CCC(C)NC(=O)CCc1c(C)nc2cc(-c3ccc(OC)cc3OC)nn2c1C (centres undefined)	·	·	·	8.5%	·	·
Fc1ccc(Nc2ncnc3c2nc2n3CCCCC2)c(F)c1	·	·	·	-4.8%	·	·
O=C(Nc1nccs1)c1ccc(NC(=O)c2ccco2)cc1	-4.9%	85.7*	-14.9%	5.7%	-1.2%	46.6*
CN(CC(=O)Nc1ccccc1Cl)C(=O)c1ccc(COc2ccccc2)cc1	-1.7%	·	·	1.4%	·	·
COC(=O)Cc1csc(Nc2ccccc2Cl)n1	7.8%	51.7*	-7.5%	3.2%	-4.9%	35.8*
CC(C)c1ccc(NC(=O)c2n[nH]c(=O)c3ccccc23)cc1	-14.7%	44.4*	2.7%	-4.7%	6.9%	45.1*
CCOc1cc(CNCCSc2nnnn2C)ccc1OCc1ccc(Cl)cc1Cl	·	·	·	-0.5%	·	·
Cc1nc(Cl)sc1C(=O)Nc1ccc(C(C)(C)C)cc1	-6.8%	91.3*	-14.7%	-3.8%	0.2%	50.2*
c1ccc(-c2noc(-c3cccnc3)n2)cc1	-22.3%	98.9*	-2.6%	-17.7%	?	32.8*
O=C(CSc1ccccn1)Nc1ccc2c(c1)OCO2	8.8%	100.8*	-10.4%	0.6%	0.5%	34.5*
O=[N+]([O-])c1ccc(C23CC4CC(CC(O)(C4)C2)C3)cc1	·	63.3*	5.2%	·	-0.2%	38.9*
COc1cccc(OCC(=O)NC2CC(=O)N(c3cccc(OC)c3)C2)c1 (centres undefined)	·	·	·	-1.3%	·	·
COc1ccc2nc(NC(=O)C3=NN(c4ccccc4)C(=O)CC3)sc2c1	-10.0%	26.5	-14.3%	-20.0%	-1.4%	18.4*
Cc1ccc(C(=O)NC(=S)Nc2ccccc2C(F)(F)F)cc1C	-16.7%	36.9*	-7.2%	1.8%	2.0%	15.9*
Cc1ccc(-c2cc3ccccc3nc2N2CCCC2)cc1	-27.0%	-23.5	-0.4%	1.5%	4.2%	-3.5
COc1ccc(N(CC(=O)NCc2ccc(F)cc2)C(=O)c2snc(C(N)=O)c2N)cc1	-16.3%	4.2	-0.1%	-4.0%	-9.3%	7.5
Cc1cc2ncc(-c3cccc(Cl)c3)cn2n1	-3.5%	75.5*	3.3%	1.2%	2.7%	47.6*
CCc1ccc2oc(-c3cccc(NC(=O)c4cccnc4)c3)nc2c1	-12.4%	66.1*	10.2%	2.5%	-2.2%	34.5*
Cc1nc(-c2ccccc2)c(-c2ccncc2)o1	·	-10.4	5.5%	·	·	-2.2
CC(=O)Nc1ccccc1C(=O)OCc1ccc(C(=O)c2ccccc2)cc1	0.8%	35.8	·	-3.8%	-5.4%	24.4*
C/C(=N/OC(=O)c1ccc(C)cc1)c1ccc(N2C(=O)C3CCCCC3C2=O)cc1 (centres undefined)	2.9%	-14.5	-3.5%	-12.0%	3.7%	1.0
